Screens: PubChem BioAssay, National Center for Advancing Translational Sciences (NCATS)
KCNH2 3.1 block – qHTS for Inhibitors of KCHN2 3.1: Mutant qHTS. 340,000 tested, 0.95% active. AID 720553, 2013. Potassium voltage-gated channel subfamily H member 2, brain isoform KCNH2 3.1 (human). U2OS KCNH2 3.1, thallium flux FluxOr; hits give low values. activity change, % (tested at about 1.8 µM);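 active means maximum activity change below -70%; inconclusive means maximum activity change from -70% to -50%; inactive means maximum activity change above -50%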;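 further: thallium influx rate constant from kinetic fluorescence after stimulation buffer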
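FluxOr-based Tl+ influx in U2OS cells transduced with KCNH2 3.1 virus; rate constants normalized to DMSO controls.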
Akt phos inh – HTS Assay for Inhibitors of Akt Phophorylation: Primary Screen | Neuro2A IGF-stimulated pAkt S473 HTRF, 20 min; hits give low values | activity change, % for hits at 50 µM | 360,000 tested, 0.32% active | AID 651550, 2012; in the data active means activity change below about -80%; inconclusive means mostly about -51% to -80%
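Neuro2A cells in DMEM with 0.5% FBS, overnight at 37 deg C, given compound at single 50 µM final, then IGF (6 nM final) for 20 min at 37 deg C. Lysed; phospho-Akt Ser473 by HTRF after 24 h, 665/615 ratio.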
RXFP1 antagonist – qHTS Assay for Antagonists of the Relaxin Receptor RXFP1. HEK293-RXFP1, relaxin-stimulated cAMP HTRF, 30 min; hits give low values. Relaxin receptor 1 (Homo sapiens), Q9HBX9. 350,000 tested, 0.59% active. activity change, negative = inhibition, % at 57.5 µM;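 active means activity change of -60% or lower, but not beyond a set lower limit; inconclusive means change between -60% and -40%, or beyond the set limit; inactive means change above -40%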
RXFP1 ag – qHTS Assay for Agonists of the Relaxin Receptor RXFP1; Relaxin receptor 1 (Homo sapiens), Q9HBX9; HEK293T-RXFP1 cAMP TR-FRET, 30 min; response scale: percent of porcine relaxin response, buffer zero; Potency, µM (doses to about 57.5 µM), for inactives: at the highest dose activation, most hits filed as activators; 370,000 tested, 0.3% active; AID 2676, 2010; active means well fitted activation curve with a large enough effect; inconclusive means small, poorly fitted or top-dose-only effect; further: potency means the concentration at half of the fitted maximal effect; nearly all actives have a fitted effect of over 60% in size
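HEK293 cells stably expressing RXFP1, treated 30 min at 37C with compounds plus PDE4 inhibitor Ro 20174; cAMP measured by HTRF TR-FRET. Normalized to buffer and 29 nM porcine relaxin; EC50 by Hill fit.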
KCNH2 WT inh – qHTS for Inhibitors of KCHN2 3.1: Wildtype qHTS; Voltage-gated inwardly rectifying potassium channel KCNH2 (Homo sapiens), Q12809; U2OS, BacMam KCNH2, thallium flux FluxOr; hits give low values; activity change, % at 1.84 µM; 340,000 tested, 0.37% active;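 active means maximum activity change below -70%; inconclusive means maximum activity change between -70% and -50%; inactive means maximum activity change above -50%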
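U2OS cells were transduced with wild-type KCNH2 virus (2.03 x 10^8 / mL) for 4 h at room temperature, then cultured overnight at 37 C. Thallium flux was read with FluxOr dye. Rate constants were normalized to DMSO controls.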
An asterisk follows results filed as active; i = inactive; ? = inconclusive; . = not tested or not shown. Rows were chosen to be rich in hits. Some 1.7% of all compounds tested hit in one or more screens of this group. On the % scale 0 is the no-effect control and ±100 the full control effect.

SMILES	KCNH2 3.1 block	Akt phos inh	RXFP1 antagonist	RXFP1 ag	KCNH2 WT inh
O=C(O)CCCNc1cc(N2CCN(C(=O)c3ccco3)CC2)c2noc3c2c1C(=O)c1ccccc1-3	8.4	i	-65.2*	-8.0%	-4.9
O=C(CN1CCN(C2CCCCC2)CC1)c1ccc2cc[nH]c2c1	-11.1	i	7.5	2.9%	33.4
O=C(CCCn1c(=S)[nH]c2cc3c(cc2c1=O)OCO3)N1CCN(c2ccccn2)CC1	-12.5	i	?	-1.5%	3.6
CCn1c(SCc2ccccc2F)nc(=O)c2c(C(=O)OC)cc(C3CC3)nc21	.	.	-102.0*	-0.1%	.
Cc1cc(C)nc(NS(=O)(=O)c2ccc(NC(=O)c3cc(-c4ccccc4)nc4ccccc34)cc2)n1	-5.0	i	-24.0	-0.3%	-0.4
CCOC(=O)c1sc2nc(COC(=O)c3c(F)cccc3F)[nH]c(=O)c2c1C	-2.2	i	2.7	0.0%	-4.2
COc1c(C)cc(S(=O)(=O)N2CCCC2)c(C)c1C	-13.3	i	-24.6	-0.8%	0.6
CC(C)CC1C(=O)N(Cc2cn(CCC3OCCCO3)nn2)CCS(=O)(=O)N1Cc1ccc(-c2ccccc2)cc1 (stereo not drawn)	-9.4	i	-4.8	.	-5.5
COc1ccc(/C=N/NC(=O)c2nc(-c3ccccc3)cc(-c3ccccc3)n2)cc1O	-38.8	i	.	1.7%	-10.6
CCS(=O)(=O)Nc1ccc(-c2nnc(SCC(=O)OC)o2)cc1	-10.3	i	-16.9	2.5%	3.7
COc1nn(CC(=O)N2N=C(C)CC2(O)C(F)F)cc1[N+](=O)[O-] (stereo not drawn)	-4.5	-89.6%*	-1.9	0.8%	3.0
O=C(NCc1ccccn1)C1CCN(Cc2cnn(-c3ccccc3)c2-n2cccc2)CC1	-9.4	.	-7.1	1.5%	-0.8
Cc1cc(C=O)c(C)n1-c1ccc(NC2CCCC2)c([N+](=O)[O-])c1	17.9	i	-64.6*	0.1%	-5.0
COc1ccc(/C=N/NC(=O)c2nc(-c3ccccc3)cc(-c3ccccc3)n2)cc1	-87.5*	i	-2.8	2.3%	-24.2
CCOC(=O)c1c(NC(NC(C)=O)C(Cl)(Cl)Cl)sc2c1CCCC2 (stereo not drawn)	-6.2	i	-67.9*	-0.8%	-6.4
CCn1cnc2scc(-c3ccccc3)c2c1=O	3.9	i	-10.4	3.6%	-23.3
CCCCOc1cccc(C2/C(=C(/O)c3ccc4c(c3)CC(C)O4)C(=O)C(=O)N2CCN2CCOCC2)c1 (stereo not drawn)	-3.9	i	-7.5	28.2µM*	-7.1
COc1ccc(-n2nc3c(c2NC(=O)CC(C)C)CS(=O)C3)cc1 (stereo not drawn)	-6.5	i	20.7	-1.8%	-11.5
CCn1cc(C(=O)Nc2ccc(F)c(F)c2)cn1	-87.8*	i	.	-2.0%	-4.5
Oc1ccc(C=NNC(=S)Nc2ccc(F)cc2)c(O)c1	-3.8	i	-64.4*	.	-2.2
CN1CCN(c2cc(N3CCN(C(=O)c4ccco4)CC3)c3c4c(onc24)-c2ccccc2C3=O)CC1	21.3	i	-20.1	1.6%	-29.0
NS(=O)(=O)c1ccc(CCn2c(=S)[nH]c3ccccc3c2=O)cc1	-17.1	i	-64.0*	0.5%	-7.9
COc1cccc(Nc2ccc(Nc3cccc(OC)c3)nn2)c1	5.1	i	-13.8	-1.9%	-5.7
CCn1c(=O)cc(SCC(=O)NCc2ccc(Cl)cc2)c2ccccc21	.	.	-0.6	5.1%	.
O=C(O)CC/C(=C\c1cc([N+](=O)[O-])ccc1Cl)c1nc2ccccc2s1	-13.8	i	-1.0	3.6%	-10.3
COC(=O)C(C)Sc1nc2c(c(=O)[nH]c(=O)n2C)n1CCCc1ccccc1 (stereo not drawn)	6.0	i	2.8	13.3%	31.6
Cc1cccc(NCCC(=O)c2ccc([N+](=O)[O-])cc2)c1C	-82.5*	i	2.1	3.0%	3.9
COc1ccc(-c2csc3nc(C)nc(N4CCC(C)CC4)c23)cc1OC	-136.7*	i	?	1.9%	6.0
CCOc1cccc(C2c3c(-c4cc(C)ccc4O)n[nH]c3C(=O)N2Cc2ccco2)c1 (stereo not drawn)	.	.	-75.9*	2.5%	.
